Measurements taken from PubChem BioAssay (NCI).
This is part of a sample that, as a whole, favours compounds with a hit. Of some 79,000 tested, about 15% had one in any assay. A number with no mark means an inactive call. Activity calls are given as the source filed them. Rule as the data show it: active = growth inhibition above about 70%; inactive = the rest.

Key:
[1] = NCI Yeast Anticancer Drug Screen. Data for the rad50 strain (AID 155);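 also: 0% = growth of vehicle-only cultures of the same strain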; conditions: S. cerevisiae rad50 strain growth inhibition; at 50.0 µM; active compounds read high
How it was run: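 Yeast carrying a defined DNA repair defect were exposed to test compounds, and growth was compared with vehicle-treated controls to give percent inhibition.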

[2] = NCI Yeast Anticancer Drug Screen. Data for the mec2-1 strain (AID 157); conditions: S. cerevisiae mec2-1 strain, at 50.0 µM, active compounds read high
How it was run: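 mec2-1 yeast strain, carrying an alteration in DNA damage repair or cell cycle control, was exposed to compounds; growth inhibition was measured relative to vehicle-treated controls.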

[3] = NCI Yeast Anticancer Drug Screen. Data for the sgs1 mgt1 strain (AID 161);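 also: 0% = growth of cultures given vehicle only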; conditions: S. cerevisiae sgs1 mgt1 strain, at 50.0 µM, active compounds read high
How it was run: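 This yeast growth screen uses a strain with defined DNA-repair lesions; compound-treated growth is compared with vehicle-treated growth.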

[4] = NCI Yeast Anticancer Drug Screen. Data for the cln2 rad14 strain (AID 165);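 also: 0% = growth equal to vehicle treated cultures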; conditions: S. cerevisiae cln2 rad14 strain, at 50.0 µM, active compounds read high
How it was run: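 Yeast carrying cln2 and rad14 alterations (cell cycle control and DNA damage repair) were exposed to compounds. Growth inhibition was measured against vehicle-treated controls.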

[5] = NCI Yeast Anticancer Drug Screen. Data for the bub3 strain (AID 167); conditions: S. cerevisiae bub3 mutant strain, at 50.0 µM, active compounds read high
How it was run: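 Compounds were applied to a genetically altered yeast strain carrying a cell-cycle control defect. Growth inhibition was scored against vehicle-treated controls.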

[6] = NCI Yeast Anticancer Drug Screen. Data for the mlh1 rad18 strain (AID 175); conditions: S. cerevisiae mlh1 rad18 strain growth inhibition; at 50.0 µM; active compounds read high
How it was run: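 Growth inhibition of the yeast strain was measured after compound exposure and expressed relative to vehicle-treated controls. The strain carries defined defects in DNA damage repair.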

For `Nc1ncnc(N)n1`, the growth inhibition [1] was -7.3%, the growth inhibition [2] was -17.1% and the growth inhibition [3] was 13.3%. For the same compound, the growth inhibition [4] was -28.8%, the growth inhibition [5] was -2.2% and the growth inhibition [6] was -9.65%.

`CCC/C=C/C=C/C(=O)OC1/C(=C/C(=O)OC)CC2CC(C(C)O)OC(=O)CC(O)CC3CC(OC(C)=O)C(C)(C)C(O)(CC4C/C(=C/C(=O)OC)CC(/C=C/C(C)(C)C1(O)O2)O4)O3` (configuration not stated) showed a growth inhibition [1] of 15.7%, a growth inhibition [2] of -5.2% and a growth inhibition [3] of -7.85%. The growth inhibition [4] was 21.3%, the growth inhibition [5] was 6.15% and the growth inhibition [6] was 23.1%.

For `O=C1C=CC(=O)c2c(O)cccc21`, the growth inhibition [1] was 27.4%, the growth inhibition [2] was 13.2% and the growth inhibition [3] was 38%. It also gave a growth inhibition [4] of 15.4%, a growth inhibition [5] of 41.3% and a growth inhibition [6] of 29.2%.

In the case of `c1cc[c]([Sn]2([c]3ccccc3)[O]CCNCC[O]2)cc1`, the growth inhibition [1] is reported as -13.1%, the growth inhibition [2] is reported as -14.4% and the growth inhibition [3] is reported as 10.4%. For the same compound, the growth inhibition [4] was -14.9%, the growth inhibition [5] was -48.7% and the growth inhibition [6] was -74.4%.

Work on `Cc1nn[n-]n1.N.N.N.N.N.[Cl-].[Co+3]` yielded a growth inhibition [1] of 4.25%, a growth inhibition [2] of 6.3% and a growth inhibition [3] of 22.1%. The growth inhibition [4] was 27.9%, the growth inhibition [5] was 9.6% and the growth inhibition [6] was 13.1%.

For `CC(COC(=O)NCc1ccccc1)OC(N)=O` (configuration not stated), the growth inhibition [1] was -1.05%, the growth inhibition [2] was -14.8% and the growth inhibition [3] was 13.1%. For the same compound, the growth inhibition [4] was -10.3%, the growth inhibition [5] was 1.15% and the growth inhibition [6] was -11.4%.

With `O=S(=O)(O)c1ccc(CBr)cc1` the growth inhibition [1] was -27.6%, the growth inhibition [2] was -27.6% and the growth inhibition [3] was 0.6%. The growth inhibition [4] was -36.4%, the growth inhibition [5] was -3.5% and the growth inhibition [6] was -6.85%.

With `OCC1C(/C=C/c2ccoc2)ON2CCCC12` (configuration not stated) the growth inhibition [1] was -16.6%, the growth inhibition [2] was -0.5% and the growth inhibition [3] was -8.05%. It also gave a growth inhibition [4] of 26.6%, a growth inhibition [5] of 18.1% and a growth inhibition [6] of -27.6%.

For `CCCC(C)c1ccc(SOO)cc1.[Fe]` (configuration not stated), the growth inhibition [1] was 19.9%, the growth inhibition [2] was 4.05% and the growth inhibition [3] was -13.7%. It also gave a growth inhibition [4] of -17.5%, a growth inhibition [5] of 8.5% and a growth inhibition [6] of -6.6%.

With `CCC1CC[N-]CC1.CCC1CC[N-]CC1.[Cl][Pt+2][Cl]` the growth inhibition [1] was -0.95%, the growth inhibition [2] was 14.8% and the growth inhibition [3] was 73% (active). The growth inhibition [4] was -42.5%, the growth inhibition [5] was 18.1% and the growth inhibition [6] was 48.8%.

Work on `CN(Cc1cnc2nc(N)nc(N)c2n1)c1ccc(C(=O)NC(CCC(=O)NC(CC(P(=O)(O)O)P(=O)(O)O)C(=O)O)C(=O)O)cc1` (configuration not stated) yielded a growth inhibition [1] of -19.6%, a growth inhibition [2] of -14.6% and a growth inhibition [3] of -8.05%. The growth inhibition [4] was 16.6%, the growth inhibition [5] was 5.75% and the growth inhibition [6] was -21.9%.

Compound `O=C1CC23c4ccccc4N4C(=O)CC5OCC=C6CN1C2CC6C5C43` (configuration not stated) has a growth inhibition [1] of 4.1%, a growth inhibition [2] of -34.5% and a growth inhibition [3] of -7.15%. For the same compound, the growth inhibition [4] was 7.9%, the growth inhibition [5] was 12.8% and the growth inhibition [6] was 6.8%.

Compound `CC(C)Oc1ccccc1OC(=O)N(C)C=O` has a growth inhibition [1] of -15.9%, a growth inhibition [2] of -2.7% and a growth inhibition [3] of -6.8%. The growth inhibition [4] was -18%, the growth inhibition [5] was -17.3% and the growth inhibition [6] was -15.4%.

With `CC(=S)N=Cc1c(O)[nH]c(=O)[nH]c1=O` the growth inhibition [1] was -6.2%, the growth inhibition [2] was -6.8% and the growth inhibition [3] was -10.2%. It also gave a growth inhibition [4] of 21.6%, a growth inhibition [5] of -7.55% and a growth inhibition [6] of 9.55%.

For `CCCCc1ccc(N=C(N)N)cc1`, the growth inhibition [1] was 25.6%, the growth inhibition [2] was 9.35% and the growth inhibition [3] was 19.4%. The growth inhibition [4] was 8.3%, the growth inhibition [5] was 12.2% and the growth inhibition [6] was -1.95%.

Work on `N#Cc1ccccc1Cl` yielded a growth inhibition [1] of 8.05%, a growth inhibition [2] of -8.4% and a growth inhibition [3] of 5.45%. For the same compound, the growth inhibition [4] was 20.7%, the growth inhibition [5] was 24.2% and the growth inhibition [6] was 40%.

For `O=P(Oc1ccccc1)(Oc1ccccc1)N(CCCl)CCCl`, the growth inhibition [1] was 0.2%, the growth inhibition [2] was 9.55% and the growth inhibition [3] was -8.35%. For the same compound, the growth inhibition [4] was -11.9%, the growth inhibition [5] was -19.2% and the growth inhibition [6] was -37.6%.

`CC1(C)N=C(N)N=C(N)N1c1cccc(CCC(=O)Nc2ccc[n+](Cc3ccc(S(=O)(=O)F)cc3)c2)c1` showed a growth inhibition [1] of -1.3%, a growth inhibition [2] of -8.35% and a growth inhibition [3] of 13.4%. The growth inhibition [4] was -17.8%, the growth inhibition [5] was -9.55% and the growth inhibition [6] was -11.9%.

`O=P(O)(O)c1ccccc1` (tested in a mixture with another compound) gave a growth inhibition [1] of -28.9%, a growth inhibition [2] of -6.45% and a growth inhibition [3] of -15.2%. For the same compound, the growth inhibition [4] was -35.1%, the growth inhibition [5] was -31.9% and the growth inhibition [6] was 2.7%.

For `Cc1cc(NC2=NCCO2)c2c(c1C)CCCC2`, the growth inhibition [1] was -10.1%, the growth inhibition [2] was -23.1% and the growth inhibition [3] was -6.9%. It also gave a growth inhibition [4] of 22.3%, a growth inhibition [5] of -7.85% and a growth inhibition [6] of -5.35%.

For `O=C1C=CC(=Nc2cc(Cl)c(O)c(Cl)c2)C=C1`, the growth inhibition [1] was 26.6%, the growth inhibition [2] was 42.5% and the growth inhibition [3] was 32.5%. The growth inhibition [4] was 20.1%, the growth inhibition [5] was 31.1% and the growth inhibition [6] was 42.8%.

Compound `CC(=O)Oc1ccc(C=C(C#N)C#N)cc1` has a growth inhibition [1] of 40.6%, a growth inhibition [2] of 6.6% and a growth inhibition [3] of 12.4%. The growth inhibition [4] was -7.1%, the growth inhibition [5] was 2.05% and the growth inhibition [6] was 14.9%.

Work on `CC(C)=CC(=O)N(C)C1C2CN3CCC(O2)C13` (configuration not stated) yielded a growth inhibition [1] of 7.3%, a growth inhibition [2] of 14.6% and a growth inhibition [3] of 14.1%. It also gave a growth inhibition [4] of 43.9%, a growth inhibition [5] of 29.9% and a growth inhibition [6] of 21.6%.

`CCOC(=O)C(=O)CC(=O)[C@H]1CC[C@H]2[C@@H]3CC[C@@H]4C[C@H](O)CC[C@]4(C)[C@H]3C(=O)C[C@]12C` gave a growth inhibition [1] of 30.6%, a growth inhibition [2] of 15.3% and a growth inhibition [3] of 40.8%. The growth inhibition [4] was 37.5%, the growth inhibition [5] was -3.8% and the growth inhibition [6] was 34.7%.

`CCOC(=O)C(Br)Br` showed a growth inhibition [1] of 20%, a growth inhibition [2] of -2.7% and a growth inhibition [3] of -13.9%. The growth inhibition [4] was 22.2%, the growth inhibition [5] was 23.3% and the growth inhibition [6] was 10.6%.

With `C=CCc1c[nH]c(=S)[nH]c1=O.[Hg]` the growth inhibition [1] was 99.1% (active), the growth inhibition [2] was 98.8% (active) and the growth inhibition [3] was 98.8% (active). The growth inhibition [4] was 98.8% (active), the growth inhibition [5] was 99% (active) and the growth inhibition [6] was 98.8% (active).

Work on `COc1ccc2c(c1O)CNCC2c1ccc(O)cc1O` (configuration not stated) yielded a growth inhibition [1] of 0.6%, a growth inhibition [2] of -12% and a growth inhibition [3] of -7.25%. The growth inhibition [4] was -11.9%, the growth inhibition [5] was -24.8% and the growth inhibition [6] was -2%.

Work on `O=C(O)/C=C\c1c[nH]c2ccccc12` (tested in a mixture with another compound) yielded a growth inhibition [1] of -3.3%, a growth inhibition [2] of -7.35% and a growth inhibition [3] of -13.4%. It also gave a growth inhibition [4] of 0.95%, a growth inhibition [5] of -10.8% and a growth inhibition [6] of -12.2%.

With `COc1ccc(/C=C\c2cc(OC)c(OC)c(OC)c2)cc1OC(=O)CCC(=O)O` the growth inhibition [1] was -13.1%, the growth inhibition [2] was -12.3% and the growth inhibition [3] was 8.7%. It also gave a growth inhibition [4] of 24.1%, a growth inhibition [5] of 14.2% and a growth inhibition [6] of -27.1%.

For `COC1=C(OC)C23CCc4ccc(OC)c(O)c4C2(CCN3)CC1=O` (configuration not stated), the growth inhibition [1] was 7.5%, the growth inhibition [2] was -10.7% and the growth inhibition [3] was 25.2%. The growth inhibition [4] was 14.1%, the growth inhibition [5] was 1.6% and the growth inhibition [6] was -27.4%.

Compound `CC1C2Cc3ccc(O)cc3C1(C)CCN2C` (configuration not stated) has a growth inhibition [1] of 37%, a growth inhibition [2] of 29.6% and a growth inhibition [3] of 30.6%. For the same compound, the growth inhibition [4] was 17.6%, the growth inhibition [5] was 35% and the growth inhibition [6] was 16.1%.

For `COc1cc2c(cc1O)CC1CC(=O)CCN1C2` (configuration not stated), the growth inhibition [1] was -3.4%, the growth inhibition [2] was 4.5% and the growth inhibition [3] was -12.1%. It also gave a growth inhibition [4] of -6.85%, a growth inhibition [5] of -10.8% and a growth inhibition [6] of -0.75%.

Compound `NCCCNCCCN` has a growth inhibition [1] of 5.2%, a growth inhibition [2] of -3.1% and a growth inhibition [3] of -3.95%. For the same compound, the growth inhibition [4] was -4.3%, the growth inhibition [5] was 7.85% and the growth inhibition [6] was -11.7%.

Compound `CCCCCCCCCCCCCCCC[As]1c2ccccc2Nc2ccccc21` has a growth inhibition [1] of 4.4%, a growth inhibition [2] of 16.7% and a growth inhibition [3] of 7.05%. For the same compound, the growth inhibition [4] was 81.3% (active), the growth inhibition [5] was 7.45% and the growth inhibition [6] was 28.5%.

`O=[P+](O)C(O)c1ccccc1` (configuration not stated) showed a growth inhibition [1] of -20.6%, a growth inhibition [2] of -27.9% and a growth inhibition [3] of -14.1%. The growth inhibition [4] was 4.9%, the growth inhibition [5] was -10.8% and the growth inhibition [6] was -7.7%.

With `O=C(NCC(O)CO)c1cc([N+](=O)[O-])cc([N+](=O)[O-])c1N(CCCl)CCCl` (configuration not stated) the growth inhibition [1] was 31.8%, the growth inhibition [2] was 19.8% and the growth inhibition [3] was 28.7%. The growth inhibition [4] was 2.05%, the growth inhibition [5] was 13.9% and the growth inhibition [6] was 12.6%.

`COC(=O)C1(C(=O)OC)Cc2ccc(C)cc2C2=C1C(=O)c1ccccc1C2=O` gave a growth inhibition [1] of -25.8%, a growth inhibition [2] of -10.2% and a growth inhibition [3] of 5.5%. The growth inhibition [4] was 7.55%, the growth inhibition [5] was -3.4% and the growth inhibition [6] was 7.85%.
